# CF NFkB block: inhibitors of PAF-induced NF-kB signaling, primary screen, cell-based, GFP fluorescence, uHTS; KKLEB NF-kB-GFP reporter, GFP fluorescence overnight; inhibition, % at 5 µM; 360,000 compounds, 0.86% hits;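 active = at least 50% inhibition at 5 µM, scaled per plate between neutral and stimulator controls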;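 note: PAF is a Pseudomonas aeruginosa culture filtrate used as stimulus; plate controls were PAF-stimulated DMSO wells for no effect and unstimulated DMSO wells for full effect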
# KKLEB cytotox: cytotoxicity in KKLEB CF airway cells, primary screen, cytotoxicity control for CF NF-kB inhibitor project, cell-based, uHTS, fluorescence assay plates; 360,000 compounds, 0.36% hits; activity change (cytotoxicity), % at 5 µM; KKLEB CF airway cells viability, ATPlite luminescence, overnight; active compounds read low; cells stimulated with P. aeruginosa culture filtrate; AID 602141, 2011;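 active = corrected activity change at or below -50% at 5 µM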
# HIF-2a block: HIF-2a reporter inhibitors, primary screen, luminescence, 786-0 RCC cells | inhibition, % at 18.8 µM | 360,000 compounds, 0.72% hits | 786-0 RCC cells HIF-2a reporter, luciferase luminescence, overnight;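 active = inhibition of the luminescence signal of 40% or more relative to plate controls, in a single-dose primary screen at 18.75 µM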
# PPC-1+TRAIL kill: compounds killing PPC-1 cancer cells with TRAIL present, primary screen, TRAIL potentiator project, ATPLite luminescence, uHTS | PPC-1 cells + TRAIL, ATPLite viability luminescence | cell killing (% activity), % at 4 µM or 5 µM | 220,000 compounds, 0.41% hits | AID 1443, 2008;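 active = cell killing above 50% in the first pass at 4 µM, then a duplicate retest at 5 µM averaging 50% or more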;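 note: plate controls were cells with TRAIL plus DMSO for no effect and medium-only wells lacking cells for full effect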
# TRAIL sens C8: viability loss with TRAIL in NB7+C8 cells, primary screen, TRAIL sensitizer project, cell-based, ATPlite luminescence | inhibition (viability loss, TRAIL sensitization), % at 10 µM | 360,000 compounds, 1% hits | AID 624354, 2012;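 active = compounds causing at least 50% loss of cell viability in the single-dose screen, relative to plate controls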
# Peg3 promoter: Peg3 promoter-driven luciferase inhibitors, primary screen, cell-based, HeLa, luciferase luminescence; HeLa PEG-Prom luciferase reporter, overnight; inhibition, % at 20 µM; 360,000 compounds, 1.7% hits; AID 588405, 2011;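 active = inhibition of at least 50% at 20 µM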
# * hit, by the source's call; · = no result given. An excerpt weighted towards active compounds, which were near 3.1% of everything screened.
SMILES,CF NFkB block,KKLEB cytotox,HIF-2a block,PPC-1+TRAIL kill,TRAIL sens C8,Peg3 promoter
Cc1ccccc1C#N,4,-4,-1,·,-2,-3
COc1ccc(CCn2c(=N)c(C(=O)NCc3ccco3)cc3c(=O)n4ccccc4nc32)cc1OC,-25,-7,2,·,-9,7
CCc1nc2c(OCC3COc4ccccc4O3)cccn2c1N(C)C(=O)c1ccccc1F (stereo not drawn),-36,10,-1,·,0,4
Cc1cccc(/C=C\c2nc3ccccc3c(=O)[nH]2)c1,20,-25,-162,38,58*,-149
CC(C)(C)NCCC(O)c1cc(C(F)(F)F)nc2c(C(F)(F)F)cccc12 (stereo not drawn),16,-18,-14,·,91*,42
COC(=O)c1ccc2nc(-c3ccc(S(C)(=O)=O)cc3)cn2c1,3,-4,-143,4,12,-160
CCS(=O)(=O)N1CCN(c2ccc(C(=O)NC34CC5CC(CC(C5)C3)C4)cc2[N+](=O)[O-])CC1,14,-16,19,-5,17,0
O=C(/C=C/c1ccc(F)cc1)NC(=S)Nc1ccccc1C(=O)NC1CCCCC1,2,1,-15,18,59*,15
CCC(=O)N1CCC(C)(C(=O)Nc2ccc(OC)c(OC)c2)C1 (stereo not drawn),-16,-3,9,·,-2,1
O=C(NC1CCSc2ccccc21)c1cccc([N+](=O)[O-])c1 (stereo not drawn),-31,-5,-54,·,-2,-22
CNC[C@@H](C)NC[C@@H](Cc1ccccc1)NCCc1ccccc1,-3,-25,4,·,18,-1
COc1ccc([C@@]2(C(C)C)ON(c3ccccc3C(F)(F)F)C2=O)cc1,53*,0,7,·,10,62*
COc1cccc(C(O)c2nc(-c3ccc4ccccc4c3)cs2)c1 (stereo not drawn),-12,3,-266,·,-5,-250
CC(NS(=O)(=O)c1cc2c3c(c1)CCN3C(=O)CC2)c1ccccc1 (stereo not drawn),-4,-1,6,·,-23,5
Cn1c(=NC(=O)c2cccc([N+](=O)[O-])c2)sc2ccccc21,-32,0,-250,-1,57*,-181
CC(=O)NC(c1ccc(C(C)C)cc1)c1c(O)ccc2ccccc12 (stereo not drawn),16,-14,17,·,6,24
CC(/C=C1\SC(=S)N(c2ccc(C(=O)O)cc2)C1=O)=C\c1ccccc1,-10,1,51*,31,4,17
O=C(C(=O)N(C1CCCCC1)C1CCCCC1)c1ccccc1,·,·,-13,·,-5,·
O=C(Nc1ccccc1)c1nnsc1S(=O)c1ccc(Cl)cc1 (stereo not drawn),56*,-25,35,2,24,88*
O=C(Nc1ccc2c(c1)OCCO2)C(=O)c1c[nH]c2ccccc12,-3,-43,-137,·,82*,-124
O=C(Nc1ccccc1O)c1ccc2c(c1)C(=O)N(Cc1ccco1)C2=O,5,3,17,·,5,64*
CCOc1c(Cl)cnn(-c2ccc(C)cc2)c1=O,-14,0,-27,5,-2,-60
OC(c1ccc(CN2CCCCC2)cc1)c1ncc(-c2ccccc2F)[nH]1 (stereo not drawn),7,5,-6,·,-4,-25
COc1cc(OC)c(NC(=O)c2sc3ncn(CC(=O)N4CCOCC4)c(=O)c3c2C)cc1Cl,2,12,-12,·,-13,-14
Oc1ccc(Cl)cc1Sc1cc(Cl)ccc1O,63*,10,10,·,29,71*
CCCCNS(=O)(=O)c1ccc(NC(=O)C(Sc2ccccc2)c2ccccc2)cc1 (stereo not drawn),1,5,9,7,18,59*
CC1Oc2cc3oc4c(O)c(O)ccc4c(=O)c3c(O)c2C1(C)C (stereo not drawn),-15,-6,-224,·,53*,-173

# Compound activity from PubChem.
